PubChem BioAssay AID463173 (ICCB-Longwood Screening Facility, Harvard Medical School, 2010)
The campaign covered roughly 52,000 compounds. About 4,300 (8.3%) were called active. Rule as the data show it: active = survival mostly below about 52% (no sharp cut-off); inactive = mostly above about 56%. This excerpt belongs to a sample that is enriched for actives.

system: DeltatarO mutant; experiment: growth inhibition of S. aureus wild type versus tarO mutant, primary screen, teichoic acid synthesis inhibitors, RN4220, OD600 (AID 463173); conditions: OD600, 18 h, active compounds read low, screened at 18.75 µg/mL (by protocol)

Row | SMILES | survival
1 | CCOC(=O)c1cnc2c(C(F)(F)F)cccc2c1Nc1cccc(C(=O)OC)c1 | 14% (active)
2 | Cc1ccc(CCNC(=O)CCCn2c(=O)c3ccccc3n(CC(=O)Nc3cc(Cl)ccc3C)c2=O)cc1 | 116% (inactive)
3 | CCCCCOC(=O)CSc1nc2sc3c(c2c(=O)n1Cc1ccccc1)CC(C)(CC)OC3 (stereo not drawn) | 46% (active)
4 | CCCNC(=O)CN1C(=O)COc2ccc(S(=O)(=O)N3CCCC3)cc21 | 86% (inactive)
5 | COc1ccc(C2C(=O)N(C3CCC(C)CC3)CC(=O)N2C2CCCCC2)cc1OC (stereo not drawn) | 76% (inactive)
6 | Cc1c(NC(=O)c2ccc(OC(C)C)cc2)cccc1-c1nc2ncccc2o1 | 47% (inactive)
7 | CCOC(=O)N1CCc2c(sc3c2c(=O)n(-c2ccc(Cl)cc2)c(=O)n3CC(C)C)C1 | 94% (inactive)
8 | COc1ccc(CNC(=O)c2ccc3c(c2)CCN3S(=O)(=O)c2ccc(C)cc2)cc1 | 55% (inactive)
9 | Cc1ccc(Nc2nc3ccccc3c3nncn23)cc1C | -4% (active)
10 | CCOc1ccc(NC(=O)c2c(NC(=O)c3cccc(C)c3)sc3c2CCC3)cc1 | 160% (inactive)
11 | Cc1cc(C)cc(-n2c(SCC(=O)N3CCCCCC3)nc3c([nH]c4ccccc43)c2=O)c1 | 94% (inactive)
12 | COC(=O)c1cc(NC(=O)[C@H](CCS(C)(=O)=O)N2Cc3ccccc3C2=O)cc(C(=O)OC)c1 | 86% (inactive)
13 | CCC(CC)C(=O)OCc1cc(=O)n2nc(C3CCCCC3)sc2n1 | 88% (inactive)
14 | CCN(CC)c1cc(C)c2cc(NC(=O)c3ccccc3Cl)ccc2n1 | 55% (inactive)
15 | CC(C)c1ccc(CNC(=O)c2ccc(N3CCCC3)c(NC(=O)NCc3ccc(F)cc3)c2)cc1 | 47% (active)
16 | CN1CCN(C(CNC(=O)C(=O)Nc2ccccc2C#N)c2ccc3c(c2)OCO3)CC1 (stereo not drawn) | 73% (inactive)
17 | COc1ccccc1N1CCN(C(=O)c2cc(S(=O)(=O)N3CCC(C)CC3)cn2C)CC1 | 32% (active)
18 | Cc1ccc(Sc2c(C)nn(C(=O)COc3ccc(F)cc3)c2C)cc1 | 92% (inactive)
19 | Cc1ccccc1NC(=O)c1c(C)oc2ccc(O)c(CN(C)Cc3ccccc3)c12 | 81% (inactive)
20 | COc1ccccc1NC(=O)CSc1nc2ccccc2c2nc(-c3ccccc3)nn12 | 90% (inactive)

Row | SMILES | survival
21 | Cc1ccc2c(c1)-c1nc(-c3ccccc3)cc(-c3ccccc3)c1CO2 | 91% (inactive)
22 | CCCCNC(=O)C(CC)Sc1nnc(-c2ccc(F)cc2)c(-c2ccc(F)cc2)n1 (stereo not drawn) | 83% (inactive)
23 | CC(C)c1ccc(NC(=O)Nc2csc3c2CCCC3)cc1 | 13% (active)
24 | Cc1ccc(C(=O)c2oc3ccccc3c2NC(=O)c2cc(=O)c3ccccc3o2)cc1 | 57% (inactive)
25 | COc1cccc(-c2cc(C(=O)NCc3ccc(F)cc3)no2)c1 | 30% (active)
26 | CCOc1ccc(CNC(=O)c2cnc3sc(N4CCOCC4)nn3c2=O)cc1 | 81% (inactive)
27 | Nc1c(C(=O)Nc2ccccc2Cl)c2ccccn2c1C(=O)c1ccc(Cl)cc1 | 80% (inactive)
28 | Clc1ccccc1Nc1ncnc2c1nc1n2CCCCC1 | 8% (active)
29 | CCOC(=O)CSc1nc2sc3c(c2c(=O)n1-c1ccccc1)CC(C(C)C)OC3 (stereo not drawn) | 96% (inactive)
30 | CCOC(=O)c1ccc(N2C(=O)c3n[nH]c(-c4cccs4)c3C2c2ccc(CC)cc2)cc1 (stereo not drawn) | 99% (inactive)
31 | Cc1ccccc1CNC(=O)C(C)n1nc(C)n2c(cc3occc32)c1=O (stereo not drawn) | 68% (inactive)
32 | Cc1ccc(OCC(=O)Nc2cc(-c3nc4ccccc4[nH]3)ccc2C)c(C)c1 | 78% (inactive)
33 | Cc1c(C(=O)Nc2ccc(Br)cc2F)oc2ccc(S(=O)(=O)N3CCCCC3)cc12 | 78% (inactive)
34 | COc1ccc(N2CCN(c3ncnc4c3nnn4C)CC2)cc1 | 0% (active)
35 | CCCS(=O)(=O)N1CCCC(C(=O)NCCCOC)C1 (stereo not drawn) | 77% (inactive)
36 | O=C(CSc1nc2c(c(=O)[nH]1)CCCC2)Nc1ccc(Br)cc1 | 58% (inactive)
37 | Cc1nn(C(C)C(=O)Nc2cccc(F)c2)c(=O)c2c1sc1ccccc12 (stereo not drawn) | 108% (inactive)
38 | CCOc1ccc(NC(=O)Cn2cc(S(=O)(=O)N3CCN(c4ccccc4F)CC3)c3ccccc3c2=O)cc1 | 89% (inactive)
39 | Cc1ccc(CNC(=O)CN(c2cccc(C)c2C)S(=O)(=O)c2ccccc2)cc1 | 73% (inactive)
40 | Cc1cc(=O)c2cc(C(=O)Nc3ccccc3C)ccc2[nH]1 | 84% (inactive)

Row | SMILES | survival
41 | O=C(c1ccc2c(Cl)c3c(nc2c1)CCCC3)N1CCN(c2ccccc2F)CC1 | -3% (active)
42 | O=C(CSc1nc(-c2ccccc2)cc(=O)[nH]1)Nc1ccccc1 | 77% (inactive)
43 | Cc1ccc2nc(N3CCN(c4ccccc4F)CC3)c3nnnn3c2c1 | 87% (inactive)
44 | Cc1c(C(=O)N(Cc2ccc(N(C)C)cc2)CC2CCCO2)oc2ccccc12 (stereo not drawn) | 61% (inactive)
45 | CC(C)c1ccc(NC(=O)CSC2=Nc3ccccc3C3=NC(CC(=O)NCCc4ccccc4)C(=O)N23)cc1 (stereo not drawn) | 72% (inactive)
46 | CCOC(=O)c1ccc(NS(=O)(=O)c2cn(C)c(C)n2)cc1 | 69% (inactive)
47 | Cc1ccc(CSc2nc3ccc(NC(=O)COc4ccccc4)cc3s2)cc1 | 87% (inactive)
48 | COc1ccccc1C(=O)Nc1cccc(OCc2cc(=O)n3c(C)csc3n2)c1 | 44% (active)
49 | CCCCNC(=O)C1CCN(S(=O)(=O)c2cc(Br)cc3c2N(C(=O)CC)CC3)CC1 | 90% (inactive)
50 | Cc1ccc(Cl)cc1N1CCN(C(=O)c2ccc3c(c2)N(Cc2ccccc2)CCS3)CC1 | 74% (inactive)
51 | CC(C)Oc1ccc(CNS(=O)(=O)c2csc(C(N)=O)c2)cc1 | 101% (inactive)
52 | CC(=O)N1CCc2cc(C(=O)C[n+]3ccccc3)ccc21 | 91% (inactive)
53 | Cc1nc2nc(SCC(=O)NCCc3ccc(Cl)cc3)nn2c(C)c1Cc1ccccc1 | 46% (active)
54 | COc1cccc(NC(=O)CCc2nc(-c3cc(OC)c(OC)c(OC)c3)no2)c1 | 73% (inactive)
55 | Cc1ccc(Cl)cc1N1CCN(C(=O)C2CCN(S(=O)(=O)c3c(C)noc3/C=C/c3ccccc3F)CC2)CC1 | 72% (inactive)
56 | Cc1ccccc1OCCSc1nnc(-c2cccs2)o1 | 106% (inactive)
57 | CC(C)c1ccc(NC(=O)C2(C)Cc3ccccc3C(=O)O2)cc1 (stereo not drawn) | 106% (inactive)
58 | CCCSc1nnc(NC(=O)c2cc(=O)c3ccccc3o2)s1 | 38% (active)
